In PubChem BioAssay (Tox21):
Results filed as inconclusive are left out. A number with no mark means an inactive call. The source made the active and inactive calls. Unless noted, calls come from the whole dose curve; as a rule, active = well fitted cell-killing curve with a large enough effect in the repeat runs; inconclusive = weak or mixed curves, or effect the other way; inactive = no such curve, though single readings can be large or run the other way.

Experiment: qHTS assay to identify small molecule antagonists of the vitamin D receptor (VDR) signaling pathway - cell viability counter screen (AID 743225); note: nearly all actives have a fitted effect of over 50% in size; note: potency is the fitted concentration of half-maximal effect
Settings: VDR-bla HEK293T viability, CellTiter-Glo luminescence, 16 h; series mostly up to 61 µM; viability change, negative = cytotoxic: at the top concentration
In short: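 VDR-UAS-bla HEK 293T cells were plated and incubated 4 h at 37C, then dosed with compound plus 3 nM (final) 1-alpha,25-dihydroxyvitamin D3 for 16 h. After the 2 h beta-lactamase read, viability in the same wells was read as CellTiter-Glo luminescence after 30 min at room temperature.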
% is set by controls: 0 for no effect and ±100 for the full control effect.

Compound | viability change, negative = cytotoxic | Potency
C[C@@H](N)C(=O)O | -7.05% | –
CCc1cc(Cl)c(OC)c(C(=O)NC[C@@H]2CCCN2CC)c1O | 1.05% | –
CC1(O)CSC(C)(O)CS1 (stereo not drawn) | 11.1% | –
Cc1cc2nc(N)sc2cc1C | -0.186% [at 78.8 µM] | –
Cc1nc(N)nc(N)c1-c1ccc(Cl)c(Cl)c1 | – | 3.79 µM (active)
COc1ccc(Nc2ccc(OC)cc2)cc1 | 15.7% [at 78.8 µM] | –
CCCCCCOc1ccc(N)cc1 | -22.2% | –
CC(C)c1ccccc1 | 2.81% [at 78.8 µM] | –
Cc1nc(-c2ccccn2)ncc1C(=O)Nn1cc(C)c2cc(F)ccc21 | -12.7% | –
Cc1cccc(C)c1NC(=O)CN1CCCCCC1 | 4.13% | –
O=C(CC(=O)C(F)(F)F)c1ccccc1 | -8.82% [at 78.8 µM] | –
O=Cc1ccc(O)c(O)c1O | 4.02% | –
CC(C)C[C@H](NC(=O)OCC1c2ccccc2-c2ccccc21)C(=O)O | -0.638% | –
CCCCNc1ccc(C(=O)OCCN(CC)CC)cc1 | 1.59% | –
CCCCCCCCCC#N | 12% | –
CN1CCC[C@@H]1Cc1c[nH]c2ccc(CCS(=O)(=O)c3ccccc3)cc12 | 1.3% | –
Cc1ccc(C(C)C)cc1O | 10.5% | –
CC(=O)Oc1cc(C(C)C)c(OCCN(C)C)cc1C | 9.97% | –
CCCCCCCCc1ccc(S(=O)(=O)O)cc1 | -28.8% | –
C[C@]12CCC(=O)C=C1CC[C@@H]1[C@@H]2CC[C@@]2(C)[C@H]1CC[C@]2(O)C(=O)CO | -16.9% | –
CC(C)=CCC[C@](C)(O)[C@@H]1CC=C(C)CC1 | -1.56% | –
OCc1c2ccccc2cc2ccccc12 | -14.6% [at 78.8 µM] | –
CCOc1ccccc1N | -13.3% | –
C[C@]12C(=O)OC(=O)[C@H]1[C@H]1C=C[C@@H]2C1 | 4.93% [at 78.8 µM] | –
COC(=O)c1ccc2cc(C(=O)OC)ccc2c1 | -3.1% [at 28.5 µM] | –
NC(Cc1ccc(F)cc1)C(=O)O (stereo not drawn) | 2.79% [at 6.95 µM] | –
CC1=C2[C@H](/C=C(\C)C(=O)O)CC[C@@H](C)[C@H]2CC1 | -4.79% [at 78.8 µM] | –
CC1=NN(c2cc(Cl)c(S(=O)(=O)O)cc2Cl)C(=O)C1N=Nc1ccc(S(=O)(=O)O)cc1 (stereo not drawn) | 5.32% | –
O=c1[nH]cnc2c1ncn2[C@@H]1O[C@H](CO)[C@@H](O)[C@H]1O | 0.448% | –
NC/C=C/C(=O)O | 3.6% | –

Experiment: qHTS assay to identify small molecule agonists of the NFkB signaling pathway (AID 1159509; active = well fitted curve in the direction sought with a large enough effect in the signal ratio in the repeat runs, not every such curve was filed as active; the % refers to the signal ratio)
Settings: NFkB-bla ME-180 cells, beta-lactamase FRET ratio, 5 h; series mostly up to 61 µM; activation: at the top concentration
In short: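 Readout: FRET fluorescence, 405 nm excitation, 460/530 nm emission; beta-lactamase expression disrupts FRET. Cells: ME-180 stably carrying NF-kB-driven bla reporter. Compound exposure 5 hr, 37 C, 5% CO2.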

Compound | activation
O=C1Nc2ccc([N+](=O)[O-])cc2C1=O | 0.358%
O=C1CCN(c2ccccc2)N1 | -0.13% [at 78.8 µM]
C[C@@H](N)C(=O)O | -0.144%
CCc1cc(Cl)c(OC)c(C(=O)NC[C@@H]2CCCN2CC)c1O | 0.0801%
CC1(O)CSC(C)(O)CS1 (stereo not drawn) | -0.639%
Cc1cc2nc(N)sc2cc1C | 0.121% [at 78.8 µM]
Cc1nc(N)nc(N)c1-c1ccc(Cl)c(Cl)c1 | 1.84%
Cc1c(-c2ccccc2)oc2c(C(=O)OCCN3CCCCC3)cccc2c1=O | 0.14%
COc1ccc(Nc2ccc(OC)cc2)cc1 | -1.38% [at 78.8 µM]
CCCCCCCOC(=O)CCC | -0.293%
CCCCCCCCCCCCCCCCOP(=O)([O-])OCC[N+](C)(C)C | 2.61%
CCCCCCOc1ccc(N)cc1 | 0.0946%
CC(C)c1ccccc1 | -1.24% [at 78.8 µM]
Cc1nc(-c2ccccn2)ncc1C(=O)Nn1cc(C)c2cc(F)ccc21 | -0.267%
CN1CCN(C2=Nc3cc(F)ccc3Cc3ccccc32)CC1 | 1.46%
Cc1cccc(C)c1NC(=O)CN1CCCCCC1 | -0.287%
O=C(CC(=O)C(F)(F)F)c1ccccc1 | -0.45% [at 78.8 µM]
O=Cc1ccc(O)c(O)c1O | 0.73%
CC(C)C[C@H](NC(=O)OCC1c2ccccc2-c2ccccc21)C(=O)O | 0.365%
CCCCNc1ccc(C(=O)OCCN(CC)CC)cc1 | -0.01%
CCCCCCCCCC#N | -0.196%
CN1CCC[C@@H]1Cc1c[nH]c2ccc(CCS(=O)(=O)c3ccccc3)cc12 | 0.818%
Cc1ccc(C(C)C)cc1O | 0.464%
